The list is not random: actives were taken first. Their share in the collection is about 2.3%.
ELG1 DNA repair – ELG1-dependent DNA repair inhibition | HEK293T ELG1-luciferase reporter, luminescence, 16 h; DNA damage induced by 5-fluorouridine | Potency, µM (series often up to 46.1 µM), for inactives: top-dose activity change, negative = inhibition, actives largely listed as inhibitors | actives 2.3% (n = 330,000) | AID 504467; also: potency is read from the fitted curve at half-maximal effect; % is scaled to controls: 0 for no effect and ±100 for the full control effect; nearly all actives have a fitted effect of over 55% in size
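5-Fluorouridine DNA damage + compound/DMSO, 2,000 cells/well, 16 h, 37 °C/5% CO2. ONE-Glo, 30 min RT, luminescence. Readout = decrease in reporter signal.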
TRPV1 agonist – activates the human vanilloid receptor TRPV1; actives 0.19% (n = 320,000); TRPV1-expressing cells, Fluo-8 calcium influx, agonist mode; Q8NER1; activation, % at 8.33 µM; in the data active = activation above about 80%; inconclusive = between about 30% and that limit; also: 0% is about no effect
Target sequence (Q8NER1 whole entry, looked up): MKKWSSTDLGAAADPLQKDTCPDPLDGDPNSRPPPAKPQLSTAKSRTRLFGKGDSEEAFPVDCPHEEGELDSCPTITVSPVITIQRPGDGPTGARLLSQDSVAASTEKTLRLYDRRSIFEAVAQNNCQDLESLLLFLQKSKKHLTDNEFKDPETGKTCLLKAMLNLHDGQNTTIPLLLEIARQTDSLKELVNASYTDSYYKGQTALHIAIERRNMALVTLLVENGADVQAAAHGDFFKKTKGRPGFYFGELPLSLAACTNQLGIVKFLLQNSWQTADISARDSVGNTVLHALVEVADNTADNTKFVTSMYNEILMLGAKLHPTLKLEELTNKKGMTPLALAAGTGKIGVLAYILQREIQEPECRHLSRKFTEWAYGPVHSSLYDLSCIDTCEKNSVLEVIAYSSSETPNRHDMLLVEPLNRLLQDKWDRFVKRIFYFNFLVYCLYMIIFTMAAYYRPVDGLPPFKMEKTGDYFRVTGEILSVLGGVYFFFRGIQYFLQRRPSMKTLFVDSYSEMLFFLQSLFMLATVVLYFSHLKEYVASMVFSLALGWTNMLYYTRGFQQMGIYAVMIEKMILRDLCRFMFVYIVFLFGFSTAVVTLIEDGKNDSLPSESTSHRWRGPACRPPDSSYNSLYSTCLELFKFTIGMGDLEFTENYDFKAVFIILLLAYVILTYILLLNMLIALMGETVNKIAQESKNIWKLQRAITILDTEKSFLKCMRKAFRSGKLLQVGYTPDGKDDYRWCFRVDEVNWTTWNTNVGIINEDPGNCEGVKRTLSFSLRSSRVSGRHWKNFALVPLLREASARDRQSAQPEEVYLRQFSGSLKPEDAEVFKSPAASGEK
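Fluo-8 calcium influx in TRPV1-expressing cells, kinetic read (ex 480/em 520 nm). Compound added and read 3 min for agonist activity, followed by capsaicin at EC20 final and 2 min further read for enhancement.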
FUS yeast rescue – rescues growth of FUS-expressing yeast | S. cerevisiae FUS-expressing, growth rescue, OD600, 24 h | actives 0.24% (n = 390,000) | Potency, µM (series often up to 76.6 µM), usual class: activators;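 also: potency is read from the fitted curve at half-maximal effect; plate controls were DMSO vehicle for no effect and reference control for full effect; nearly all actives have a fitted effect of over 55% in size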
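S. cerevisiae expressing FUS from galactose induction served as the toxicity model. Growth after 24hr at 30C, read as absorbance at 600 nm, indicates suppression of toxicity; compounds dosed at several concentrations.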
TRPV1 potentiator – potentiators of human vanilloid receptor 1 (TRPV1); Q8NER1; TRPV1-expressing cells, Fluo-8 calcium influx, capsaicin EC20 potentiation; potentiation, % at 8.33 µM; actives 0.02% (n = 320,000); AID 540277; in the data active = potentiation above about 80%; inconclusive = between about 30% and that limit; also: 0% is about no effect
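Cells expressing TRPV1 were dye-loaded with Fluo-8 and read kinetically: 10 s baseline, 3 min after compound (agonist portion), then 2 min after EC20 capsaicin (allosteric enhancer portion). Calcium-bound dye fluorescence at 480/520 nm.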
Giardia killer – Giardia lamblia killing. Giardia lamblia trophozoite viability. activity change, % at 7.66 µM, hits read low. actives 0.15% (n = 340,000); in the data active = activity change below about -80%; inconclusive = between about -30% and that limit;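 also: parasites exposed to compound for two days anaerobically before the ATP read; % is scaled to controls: 0 for no effect and ±100 for the full control effect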
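Anaerobic 48 hrs incubation at 37 deg C of 100 trophozoites/well with test compounds; ATPLite 1-Step luminescence, 15-30 min RT, reports cellular ATP as viability.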
* hit, by the source's call. Unless noted, calls follow the shape of the dose curve; as a rule, active = well fitted curve in the direction sought with a large enough effect; inconclusive = small, poorly fitted or top-dose-only effect, or another doubt; inactive = no such curve, though single readings can be large; an effect the other way counts as inactive or inconclusive.

Cc1ccc2c(C)nc(Nc3nc(CSc4nnnn4-c4ccccc4)cc(=O)[nH]3)nc2c1 was read as ELG1 DNA repair 8.2µM*, TRPV1 agonist 1, FUS yeast rescue inactive, TRPV1 potentiator inconclusive and Giardia killer -10.
For COc1ccc(N2Cc3cccc(C(=O)Nc4ccc(C)c(C)c4)c3C2=O)cc1 the results were FUS yeast rescue inactive.
Screening Cc1ccc(NC(=S)N(CCCN(C)C)Cc2cc3cc4c(cc3[nH]c2=O)OCO4)cc1 returned ELG1 DNA repair 14%, TRPV1 agonist 0, FUS yeast rescue inactive, TRPV1 potentiator 2 and Giardia killer -14.
For CC(C)C(=O)N1CCN(c2ccc(NC(=O)c3cccs3)cc2Cl)CC1 the results were ELG1 DNA repair 12µM*, TRPV1 agonist 29, FUS yeast rescue inactive, TRPV1 potentiator -16 and Giardia killer -8.
`Cn1c(NCc2ccco2)nc2c1c(=O)n(Cc1ccc(Cl)cc1)c(=O)n2C` gave ELG1 DNA repair inconclusive, TRPV1 agonist 18, FUS yeast rescue inactive, TRPV1 potentiator -3 and Giardia killer -3.
Screening O=C(CN1CCN(c2ccc(O)cc2)CC1)Nc1ccc(SC(F)F)cc1 returned ELG1 DNA repair 9.2µM*, TRPV1 agonist 10, FUS yeast rescue inactive, TRPV1 potentiator -4 and Giardia killer -1.
Screening CCCc1nc(SCc2cc(=O)c3ccc(C)c(C)c3[nH]2)n[nH]1 returned FUS yeast rescue inactive.
`CCN1CCN(c2cc(-c3ccccc3)nc3cc(-c4cccc(F)c4)nn23)CC1` gave ELG1 DNA repair 23µM*, TRPV1 agonist 13, FUS yeast rescue inactive, TRPV1 potentiator 2 and Giardia killer -1.
For O=C(NC1CCN(Cc2ccccc2)CC1)c1ccccc1 the results were ELG1 DNA repair -1%, TRPV1 agonist 4, FUS yeast rescue inactive, TRPV1 potentiator -8 and Giardia killer 13.
COc1ccc(-c2cc(C(=O)Nc3cc(S(=O)(=O)N4CCOCC4)ccc3N3CCOCC3)c3ccccc3n2)cc1 was read as ELG1 DNA repair 4.1µM*, TRPV1 agonist 21, FUS yeast rescue inactive, TRPV1 potentiator 2 and Giardia killer 39.
Screening Cn1nc(-c2ccc(Cl)cc2)c2cc(C(=O)NCC3CCCO3)sc21 (configuration not stated) returned ELG1 DNA repair 16µM*, FUS yeast rescue inactive and Giardia killer 26.
O=C(Nc1nc([C@@H]2O[C@H](CO)[C@@H](O)[C@H](O)[C@H]2O)cs1)NC(c1ccccc1)c1ccccc1 was read as FUS yeast rescue inactive.
C[C@H](CO)N1C[C@H](C)[C@@H](CN(C)S(=O)(=O)c2ccccc2)Oc2ccc(NS(=O)(=O)c3ccccc3)cc2C1=O was read as ELG1 DNA repair 23µM*, FUS yeast rescue inactive and Giardia killer -15.
Screening COc1ccccc1N/C(N)=N/c1nc(CSc2ccc(C)cc2)cc(=O)[nH]1 returned ELG1 DNA repair 10µM*, TRPV1 agonist -2, FUS yeast rescue inactive, TRPV1 potentiator 8 and Giardia killer 6.
`CCN(CC(=O)Nc1sc2c(c1C#N)CCC(C)C2)Cc1nc2ccccc2c(=O)[nH]1` (configuration not stated) gave ELG1 DNA repair 13µM*, TRPV1 agonist 9, FUS yeast rescue inactive, TRPV1 potentiator -34 and Giardia killer 11.
Screening O=C(Nc1ccc(S(=O)(=O)N2CCOCC2)cc1)c1ccc(S(=O)(=O)N2CCOCC2)cc1 returned ELG1 DNA repair 0%, TRPV1 agonist inconclusive, FUS yeast rescue inactive, TRPV1 potentiator -7 and Giardia killer 6.
For Cc1ccc(S(=O)(=O)N2CC(C)N(C(=O)N3CCOCC3)C2C)cc1 (configuration not stated) the results were ELG1 DNA repair 7%, TRPV1 agonist -1, FUS yeast rescue inactive, TRPV1 potentiator 4 and Giardia killer 7.
O=C(CSc1nc2c(c(=O)n1-c1ccccc1)SCC2)N1CCOCC1 was read as ELG1 DNA repair 3%, TRPV1 agonist 0, FUS yeast rescue inactive, TRPV1 potentiator -13 and Giardia killer 2.
CC(C)n1c(NCCc2ccccc2)nc2c1c(=O)n(C)c(=O)n2C was read as ELG1 DNA repair 18µM*, TRPV1 agonist 2, FUS yeast rescue inactive, TRPV1 potentiator 7 and Giardia killer -3.
Screening COc1cc(C(=O)N2CCc3c([nH]c4ccccc34)C2c2ccc(C)cc2)cc(OC)c1OC (configuration not stated) returned FUS yeast rescue 14µM*.
COc1ccccc1/C=C/C(=O)Nc1cccnc1Cl was read as ELG1 DNA repair inconclusive, TRPV1 agonist inconclusive, FUS yeast rescue inactive, TRPV1 potentiator -13 and Giardia killer 7.
CCn1c(SCC(=O)N/N=C/c2c[nH]c3ccccc23)nnc1-c1ccc(C(C)(C)C)cc1 was read as ELG1 DNA repair 18µM*, TRPV1 agonist 2, FUS yeast rescue inactive, TRPV1 potentiator -11 and Giardia killer 4.
Cc1cc2[nH]c3c(c[n+](C)c4ccccc34)c2cc1C was read as ELG1 DNA repair -6%, TRPV1 agonist -1, FUS yeast rescue inconclusive, TRPV1 potentiator -1 and Giardia killer -84*.
For COC(=O)c1c(C)nc2ccccc2c1C(=O)O the results were ELG1 DNA repair 18%, TRPV1 agonist -5, TRPV1 potentiator 14 and Giardia killer 7.
Screening CCOC(=O)c1c(C)oc2nc(C)nc(NCCCN3CCN(c4cc(C)ccc4C)CC3)c12 returned FUS yeast rescue inactive.
For Cc1ccc(NC(=O)c2cccc3c2-c2ccccc2C3=O)c(C)c1 the results were FUS yeast rescue inactive.
Screening Cc1nc2ccccn2c1C(=O)NCc1ccc2c(c1)OCO2 returned ELG1 DNA repair 16µM*, TRPV1 agonist 2, FUS yeast rescue inactive, TRPV1 potentiator -1 and Giardia killer -7.
`COc1cc(/C=C/C(=O)OCC(=O)Nc2ccc(C)c(S(=O)(=O)N3CCCCC3)c2)ccc1O` gave ELG1 DNA repair inconclusive, TRPV1 agonist -4, FUS yeast rescue inconclusive, TRPV1 potentiator 7 and Giardia killer 10.
For CCn1c(-c2cc(-c3ccccc3OC)nc3ccccc23)n[nH]c1=S the results were ELG1 DNA repair 16µM*, TRPV1 agonist 10, TRPV1 potentiator -4 and Giardia killer 6.
Screening c1ccc2c(CCNc3ncnc4nc[nH]c34)cccc2c1 returned ELG1 DNA repair 23µM*, TRPV1 agonist 9, FUS yeast rescue inactive, TRPV1 potentiator -9 and Giardia killer -13.
`O=C1c2ccccc2NC(c2ccc3c(c2)OCO3)N1Cc1ccco1` (configuration not stated) gave Giardia killer 5.
COCCOC(=O)c1c(C)nc(SCC(=O)Nc2cccc3ccccc23)c(C#N)c1-c1ccco1 was read as ELG1 DNA repair 13µM*, TRPV1 agonist -1, FUS yeast rescue inactive, TRPV1 potentiator 4 and Giardia killer 1.
